These results are taken from PubChem BioAssay (NCATS).

What all share (experiment): qHTS profiling for inhibitors of Plasmodium falciparum proliferation (AID 504749); note: nearly all actives have a fitted effect of over 60% in size
Holding throughout (details): P. falciparum in erythrocytes, SYBR Green DNA, 72 h; series mostly up to 28.7 µM
For orientation: In qHTS, concentration-response curves come from the screen itself.

In one assay the test system is CP203. In outline: (§1)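 In a 72 h erythrocytic culture (37 C, humidified, 5% CO2) at 2.5% hematocrit and 0.3% starting parasitemia, compounds were tested; SYBR Green I in detergent lysis buffer stained parasite DNA overnight.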
Another assay deals with CP211. The method, boiled down:
as §1

The next assay deals with CP215. The method, boiled down: as §1
The test system of a further assay is CP217. In outline: as §1
The next assay relates to CP237. The method, boiled down: as §1
A further assay relates to CP238. The method, boiled down: as §1
A further assay concerns CP247. The method, boiled down:
as §1

A further assay deals with CP250. In outline: as §1
The next assay deals with CP252. The method, boiled down: as §1
The test system of another assay is CP256. The method, boiled down: as §1

Each structure is given as a SMILES string. “And” between values parts separate entries of the source, which are not always exact repeats. Equal entries are not always repeated. Records with an inconclusive call do not appear. The source made the active and inactive calls. Calls come from the whole dose curve; as a rule, active = well fitted inhibition curve with a large enough effect; inconclusive = small, poorly fitted or top-dose-only effect; inactive = flat fitted curve, though single readings scatter.
Potency is the fitted concentration of half-maximal effect.

As to `CCC(N)Cc1c[nH]c2ccccc12` (centres undefined), the Potency result in the assay on CP203, in the assay with CP211, in the assay on CP215, with CP217, with CP237 and in the assay with CP238 was “inactive” each time. In addition, the Potency entry with CP247, with CP250, with CP252 and in the assay on CP256 was “inactive” in each case.

Consider `O=C/C=C/c1ccccc1`, for which the Potency entry in the assay on CP203, in the assay on CP211, in the assay with CP215, in the assay on CP217, in the assay on CP237 and in the assay on CP238 was “inactive” throughout. Besides, the Potency result with CP247, with CP250, in the assay on CP252 and in the assay on CP256 was “inactive” in each case.

For the compound `CCC1(c2ccccc2)C(=O)NC(=O)NC1=O`, the Potency result with CP203, with CP211, with CP215, with CP217, in the assay with CP237 and in the assay with CP238 was “inactive” throughout. The Potency entry with CP247, in the assay with CP250, in the assay on CP252 and in the assay with CP256 was “inactive” each time.

In the case of `CC(C)(O)C1C2OC(=O)C1C1(O)CC3OC34C(=O)OC2C14C` (centres undefined), the Potency entry in the assay with CP203, with CP211, in the assay with CP215, in the assay with CP217, with CP237 and in the assay with CP238 was “inactive” each time. Moreover, the Potency result with CP247, in the assay on CP250, in the assay with CP252 and in the assay on CP256 was “inactive” in each case.

For `CNC1(c2ccccc2Cl)CCCCC1=O` (centres undefined), the Potency entry with CP203, in the assay with CP211, in the assay on CP215, with CP217, with CP238 and with CP247 was “inactive” throughout. Besides, the Potency entry in the assay with CP250, in the assay with CP252 and with CP256 was “inactive” throughout. Moreover, the Potency in the assay on CP237 is 8.91 µM (active) and 7.94 µM (active).

Take `O=c1[nH]cc(N(CCCl)CCCl)c(=O)[nH]1`: the Potency entry in the assay on CP203, in the assay on CP211, in the assay with CP215, in the assay with CP217, in the assay with CP237 and in the assay with CP238 was “inactive” each time. The Potency result with CP247, in the assay with CP250, in the assay on CP252 and in the assay with CP256 was “inactive” in each case.

In the case of `Cn1sc(Cl)cc1=O`, the Potency result in the assay with CP203, in the assay with CP211, in the assay with CP215, with CP217, in the assay with CP237 and in the assay with CP238 was “inactive” each time. The Potency entry in the assay on CP247, in the assay with CP250, in the assay on CP252 and with CP256 was “inactive” each time.

Take `Clc1ccc(Cl)cc1`: the Potency entry with CP203, in the assay with CP211, in the assay on CP215, with CP217, in the assay with CP237 and in the assay with CP238 was “inactive” each time. Further, the Potency result in the assay with CP247, in the assay with CP250, in the assay on CP252 and in the assay on CP256 was “inactive” throughout.

Consider `CCON=O`, for which the Potency entry in the assay on CP203, with CP211, in the assay on CP215, in the assay on CP217, with CP237 and in the assay with CP238 was “inactive” in each case. Besides, the Potency result in the assay with CP247, with CP250, in the assay on CP252 and with CP256 was “inactive” in each case.

Take `CC(=O)OC1CN2CCC1CC2` (centres undefined): the Potency result in the assay on CP203, in the assay with CP211, in the assay with CP215, in the assay on CP217, in the assay on CP237 and in the assay with CP238 was “inactive” throughout. The Potency result in the assay with CP247, in the assay on CP250, in the assay on CP252 and in the assay on CP256 was “inactive” in each case.

Turning to `Clc1ccccc1Cl`, the Potency result in the assay with CP203, with CP211, in the assay with CP215, in the assay on CP217, in the assay on CP237 and with CP238 was “inactive” each time. Moreover, the Potency entry with CP247, with CP250, in the assay with CP252 and with CP256 was “inactive” in each case.

Regarding `CCC1(CC)C(=O)NC(=O)N(C)C1=O`, the Potency entry in the assay on CP203, in the assay on CP211, in the assay on CP215, with CP217, in the assay with CP237 and with CP238 was “inactive” each time. The Potency entry with CP247, in the assay with CP250, in the assay on CP252 and with CP256 was “inactive” throughout.

Take `CC[N+](C)(CC)CCOC(=O)C(O)(c1ccccc1)c1ccccc1`: the Potency entry in the assay with CP203, in the assay on CP211, in the assay with CP215, in the assay with CP217, in the assay on CP237 and with CP238 was “inactive” in each case. Moreover, the Potency entry in the assay with CP247, in the assay on CP250, in the assay with CP252 and in the assay with CP256 was “inactive” each time.

For the compound `O=C(OCCN1CCCCC1)C(O)(c1ccccc1)c1ccccc1`, the Potency result in the assay on CP203, in the assay with CP211, in the assay on CP215, with CP217, in the assay on CP237 and in the assay on CP238 was “inactive” each time. Also, the Potency result in the assay on CP247, with CP250, with CP252 and with CP256 was “inactive” in each case.

With `O=C(CS(=O)C(c1ccccc1)c1ccccc1)NO` (centres undefined), the Potency result in the assay with CP203, with CP211, with CP215, in the assay on CP217, with CP237 and in the assay on CP238 was “inactive” in each case. Moreover, the Potency entry with CP247, in the assay with CP250, with CP252 and in the assay with CP256 was “inactive” each time.

`CN1C2CCC1CC(OC(c1ccccc1)c1ccc(Cl)cc1)C2` (centres undefined): the Potency with CP203 is 12 µM (active); in the assay on CP211, 15.1 µM (active); with CP215, 10.7 µM (active); in the assay with CP217, 7.08 µM (active); in the assay with CP237, 11.2 µM (active); in the assay with CP238, 10 µM (active). In addition, the Potency with CP247 is 10 µM (active); in the assay with CP250, 10 µM (active); in the assay on CP252, 7.94 µM (active); in the assay with CP256 it was 7.08 µM (active).

Take `C[N+]1(C)CCCCC1COC(=O)C(O)(c1ccccc1)c1ccccc1` (centres undefined): the Potency entry in the assay on CP203, in the assay with CP211, in the assay on CP215, in the assay on CP217, in the assay on CP237 and in the assay with CP238 was “inactive” in each case. The Potency result in the assay with CP247, with CP250 and in the assay on CP252 was “inactive” in each case.

As for `CCC1(C)CC(=O)NC(=O)C1`, the Potency result in the assay with CP203, in the assay on CP211, in the assay with CP215, in the assay with CP217, in the assay with CP237 and with CP238 was “inactive” throughout. The Potency entry in the assay with CP247, with CP250, with CP252 and in the assay on CP256 was “inactive” throughout.

Turning to `CCCC(C)C1(CC)C(=O)NC(=O)NC1=O` (centres undefined), the Potency entry in the assay on CP203, in the assay with CP211, with CP215, with CP217, with CP237 and with CP238 was “inactive” in each case. In addition, the Potency entry in the assay with CP247, with CP250, in the assay on CP252 and with CP256 was “inactive” throughout.

In the case of `O=C1CCCCC1CN1CCCCC1` (centres undefined), the Potency result in the assay with CP203, with CP211, with CP215, with CP217, with CP237 and in the assay on CP238 was “inactive” in each case. In addition, the Potency result in the assay with CP247, in the assay on CP250, in the assay with CP252 and in the assay on CP256 was “inactive” throughout.

As for `C=CCN(C1=NCCN1)c1c(Cl)cccc1Cl`, the Potency entry in the assay with CP203, with CP211, in the assay on CP215, in the assay on CP217, in the assay on CP237 and in the assay on CP238 was “inactive” in each case. The Potency result with CP247, with CP250, in the assay with CP252 and in the assay on CP256 was “inactive” throughout.

With `O=Cc1ccco1`, the Potency entry in the assay on CP203, in the assay with CP211, with CP215, with CP217, with CP237 and in the assay on CP238 was “inactive” in each case. The Potency entry in the assay on CP247, in the assay on CP250, with CP252 and in the assay on CP256 was “inactive” each time.

In the case of `[O]=[Cd]`, the Potency result in the assay on CP203, in the assay on CP211, with CP215, in the assay with CP217, with CP237 and in the assay on CP238 was “inactive” throughout. Moreover, the Potency result in the assay on CP247, in the assay on CP250, in the assay on CP252 and in the assay with CP256 was “inactive” each time.
